# Reference: ChEMBL document CHEMBL4513216, “Probing the Open Global Health Chemical Diversity Library for Multistage-Active Starting Points for Next-Generation Antimalarials” (ACS Infect Dis, 2020)
# Out of some 69,000 compounds screened, about 8,600 (12%) showed an effect of 50% or more. The sample as a whole holds a higher share of strong results than the screen did.
# System: Plasmodium berghei
# Assay: Screen against P. berghei liver stage (PbLuc), transformed with Luciferase, at 10uM
# Assay type: functional, HepG2
# Conditions: tested at 10 uM
row,SMILES,INHIBITION
1,COc1ccc(C2CCCN2Cc2cnn(C)c2)cc1 (stereo not drawn),34.5%
2,Cc1nc(C(C)NC(=O)c2cn(CCC3CCCCC3)nn2)n[nH]1 (stereo not drawn),5.75%
3,O[C@H]1CN(CCOc2ccc(F)cc2)CC[C@@]12CCCO2,62.9%
4,CCOCC1CN(Cc2cccs2)Cc2nn(C)cc21 (stereo not drawn),-2.72%
5,Cc1nc(N2CCC3(CCCN(C(C)C)C3=O)C2)c2sccc2n1 (stereo not drawn),81.6%
6,CCCOc1ncccc1CNc1nnc(C)c(C)c1C#N,41.15%
7,CN(C)c1ncc2c(n1)C1(CCN(CC3CC3)C1)COC2 (stereo not drawn),46.8%
8,CCn1nc(C)c(CCNC(=O)c2cccc(-n3cccn3)c2)c1C,72.5%
9,Cc1ccc(CNCc2nnc3n2CCCC3C(F)(F)F)o1 (stereo not drawn),4.92%
10,COc1ccc(F)cc1C(=O)N1C[C@@H]2CC[C@H]1CN(c1ncccn1)C2,10.7%
11,CO[C@H]1CN(Cc2cccc(C#N)c2)[C@@H]2COC[C@H]12,34.1%
12,Nc1cnn(CC(=O)N2CCCCC2)c1,34%
13,COCCNC(=O)c1ccc2c(=O)n3c(nc2c1)CCCC3,54.9%
14,CCOc1ccc(CN2CCC(c3nc(C)cc(C)n3)C2)cc1CO (stereo not drawn),44.05%
15,COc1ccc(CNc2cc(-c3nc(C)no3)ccn2)c(OC)c1,6.61%
16,CCc1ccc(C(=O)N2CCCC(c3nn[nH]n3)C2)cc1 (stereo not drawn),67.4%
17,O=C(NCC1Cn2nnc(-c3ccsc3)c2CO1)N1CCCC1 (stereo not drawn),2.26%
18,CC(C)=CCN1CCN(C(=O)c2cc(C(C)C)no2)[C@H]2CS(=O)(=O)C[C@H]21,-7.25%
19,COC[C@H]1CC[C@@H]2[C@@H](CCN2Cc2ccco2)O1,-6.39%
20,Cc1ccc(CN2CCOC3(CCN(CC4CCOC4)CC3)C2)cc1 (stereo not drawn),36.7%
21,CN1CCCNC(=O)C12CCN(C(=O)c1ccc3[nH]cnc3c1)CC2,20.2%
22,O=C(CN1CCCC1c1cccs1)N1CCc2sccc2C1 (stereo not drawn),19.2%
23,Cc1nc(CNC(=O)N(C)Cc2cnn(C)c2)cs1,15.05%
24,CC(C)N(C)S(=O)(=O)N(C)Cc1ccc2c(c1)OCCO2,-10.1%
25,CC(CN1CCOCC1)NC(=O)Nc1cccnc1-n1cccn1 (stereo not drawn),-31.1%
26,O=C(C1CCCC1)N1CCC(c2ccnc(Nc3cnccn3)n2)C1 (stereo not drawn),22%
27,NC(=O)NC(=O)CN1CCN(CC2CC2)c2ccccc21,35.3%

row,SMILES,INHIBITION
1,O=C(CCC1CCN(Cc2ccncc2)CC1)Nc1ccccc1Cl,70.1%
2,CCc1n[nH]c(C2CN(C(=O)CCOCC(F)(F)F)CCO2)n1 (stereo not drawn),1.45%
3,CC(=O)Nc1ncc(S(=O)(=O)N2CCOCC2)s1,21.7%
4,Fc1ccccc1CN1CCC[C@H](Cn2nnc(-c3cccs3)n2)C1,21.6%
5,CCOCc1nn(CC2CC2)c2c1CN(Cc1cccs1)CC2,64.7%
6,CS(=O)(=O)N1CCC2(CC1)CC(Oc1ccccn1)CO2 (stereo not drawn),10.7%
7,COC(=O)CCSc1nncn1-c1ccc(OC)nc1,22.6%
8,COc1cc(Cl)c(NC(=O)NCCn2cccc2)cc1OC,-102%
9,O=C(c1ccccc1F)N(CCCO)S(=O)(=O)c1cccs1,37.7%
10,Cn1cc(C(=O)NC(Cn2cccn2)C(C)(C)C)cn1 (stereo not drawn),35.2%
11,O=C(CC1CC1)N[C@@H]1CN(Cc2nccs2)C[C@@H]2CCCO[C@@H]21,29%
12,CNc1cncc(C2CCCN2C(=O)c2ccc3nc(C)[nH]c3c2)n1 (stereo not drawn),2.6%
13,CC1CCN(C)c2ccccc2N1C(=O)c1ccc(=O)n(C)c1 (stereo not drawn),-3.12%
14,CS(=O)(=O)N1CCCCC12CCN(C(=O)c1ccccc1)C2 (stereo not drawn),61.8%
15,CC1CN(C)c2ccccc2N(C(=O)c2c[nH]c(C(C)C)n2)C1 (stereo not drawn),29.6%
16,COc1ccc(CN(C)[C@@H]2CN(C(=O)c3cnn(C)c3)C[C@H]2O)cc1,2.71%
17,O=C1CCCc2[nH]c(=O)c(C(=O)N3CCc4ccccc4C3)cc21,14.1%
18,N#Cc1cccnc1NCc1ccc(S(=O)(=O)NC2CC2)cc1,-15.2%
19,Cc1nc(CN2CCC(c3nc4cc(Cl)ccc4o3)CC2)oc1C,-6.88%
20,CS(=O)(=O)N1CCC2(CC1)COC(COc1ccccn1)C2 (stereo not drawn),-27.9%
21,CN1C[C@@H](N)C[C@H]1C(=O)N1CCC(CCCc2ccccc2)CC1,55.9%
22,CSCCC(C)(O)CNS(=O)(=O)Cc1ccc(F)cc1 (stereo not drawn),44.9%
23,COc1ccc(-c2n[nH]cc2CN(C)Cc2ccoc2)c(F)c1,-25.8%
24,Cc1ccc(S(=O)(=O)N2CCC(c3n[nH]cc3C(=O)N(C)C)CC2)cc1,12.8%
25,Cc1cc(C(=O)N2CCCC(c3nncn3C)C2)no1 (stereo not drawn),36.5%
26,CN1C(=O)CC[C@@H]2[C@H]1CCN2S(=O)(=O)Cc1ccccc1,61.5%
